Screening data (PubChem)
PLC-beta3 inh: blocks human PLC-beta3 enzyme activity. Q01970. Purified PLC-beta3, fluorogenic substrate, fluorescence. inhibition, % at 12.2 µM. 370,000 tested, 0.18% active;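 further: 0% = median of compound wells on plate and 100% = full blocker control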
MsrA act: activates bovine MsrA enzyme; 360,000 tested, 0.3% active; purified bovine MsrA, absorbance read-out; activation, % at 10.6 µM; AID 602163; in the data active means activation above about 7.5%;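 further: 0% = vehicle and 100% = reference activator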
MsrA inh: inhibits bovine methionine sulfoxide reductase A; purified bovine MsrA, absorbance read-out; inhibition, % at 15.5 µM; 360,000 tested, 0.75% active; in the data active means inhibition above about 4.5%;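 further: 0% = vehicle wells with enzyme and 100% = reference inhibitor wells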
PLC-gamma1 inh: PLC-gamma1 (human) inhibition, primary screen | purified PLC-gamma1, fluorogenic substrate, fluorescence | 370,000 tested, 0.84% active | inhibition, % at 12.2 µM; in the data active means inhibition above about 9.5%
Target sequence (P19174 whole entry, looked up): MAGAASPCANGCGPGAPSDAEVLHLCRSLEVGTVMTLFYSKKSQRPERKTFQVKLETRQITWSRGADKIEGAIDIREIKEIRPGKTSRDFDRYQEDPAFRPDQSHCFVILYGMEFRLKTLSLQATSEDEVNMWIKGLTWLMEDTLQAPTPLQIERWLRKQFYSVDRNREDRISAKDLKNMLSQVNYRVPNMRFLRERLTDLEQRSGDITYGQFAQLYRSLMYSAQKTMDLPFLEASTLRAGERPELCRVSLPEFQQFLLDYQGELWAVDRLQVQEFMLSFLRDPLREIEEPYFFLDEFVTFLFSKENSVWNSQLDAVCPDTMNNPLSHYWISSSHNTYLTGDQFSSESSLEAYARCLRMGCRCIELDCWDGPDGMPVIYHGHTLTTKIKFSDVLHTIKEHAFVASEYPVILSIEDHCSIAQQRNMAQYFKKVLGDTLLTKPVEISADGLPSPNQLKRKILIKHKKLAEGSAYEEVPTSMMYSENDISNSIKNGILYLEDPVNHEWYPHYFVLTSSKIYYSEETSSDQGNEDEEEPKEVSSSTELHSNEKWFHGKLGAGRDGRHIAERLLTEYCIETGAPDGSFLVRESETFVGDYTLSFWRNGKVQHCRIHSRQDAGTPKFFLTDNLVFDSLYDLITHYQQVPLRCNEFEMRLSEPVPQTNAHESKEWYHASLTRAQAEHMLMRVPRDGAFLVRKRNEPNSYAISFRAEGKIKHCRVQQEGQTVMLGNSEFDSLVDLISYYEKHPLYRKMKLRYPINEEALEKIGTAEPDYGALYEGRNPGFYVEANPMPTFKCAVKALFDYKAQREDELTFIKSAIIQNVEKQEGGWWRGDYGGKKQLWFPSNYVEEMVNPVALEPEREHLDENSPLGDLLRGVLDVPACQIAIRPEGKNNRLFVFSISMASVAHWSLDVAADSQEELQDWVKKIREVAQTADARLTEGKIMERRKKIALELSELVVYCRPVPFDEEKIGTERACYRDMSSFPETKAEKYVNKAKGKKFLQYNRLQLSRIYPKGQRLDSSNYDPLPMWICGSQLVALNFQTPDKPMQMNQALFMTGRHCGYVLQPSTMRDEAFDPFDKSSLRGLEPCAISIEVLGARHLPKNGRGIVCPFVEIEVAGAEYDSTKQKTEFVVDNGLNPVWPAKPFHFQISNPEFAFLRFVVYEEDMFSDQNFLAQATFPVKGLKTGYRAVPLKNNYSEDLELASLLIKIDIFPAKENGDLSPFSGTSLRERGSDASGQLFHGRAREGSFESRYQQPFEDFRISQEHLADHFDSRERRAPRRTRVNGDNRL
PLCgamma1 ctr: PLC-gamma1 inhibition, counter-screen for PLC-beta3 hits. inhibition, % at 12.3 µM. 3,300 tested, 3.1% active. purified PLC-gamma1, fluorogenic substrate, fluorescence. shares compounds with PLC-gamma1 inh; in the data active means inhibition above about 9.5%
PLCb3 confirm: confirmation of human PLC-beta3 inhibitors | shares compounds with PLC-gamma1 inh | purified PLC-beta3, fluorogenic substrate fluorescence | inhibition, % at 12.3 µM | 3,300 tested, 1% active | AID 743261
* hit, by the source's call; nt = no result given. An excerpt weighted towards active compounds, which were near 1.9% of everything screened. Unless noted, no stated cut-off is given here; in the data, active means inhibition above about 11%; inactive means the rest.

SMILES	PLC-beta3 inh	MsrA act	MsrA inh	PLC-gamma1 inh	PLCgamma1 ctr	PLCb3 confirm
COC(=O)c1ccc(NC(=S)NC2CC3CCC2C3)cc1 (stereo unspecified)	5.5	4.6	-0.4	9.6*	4.1	3.8
NC(=O)CC(NC(=O)Cc1cccc2ccccc12)c1ccc(NC2CCC2)c([N+](=O)[O-])c1 (stereo unspecified)	5.2	-0.7	-0.9	10.1*	-6.0	0.2
CCC(C(=O)OCC(=O)Nc1cc(Cl)cc(Cl)c1)c1ccccc1 (stereo unspecified)	11.1*	-2.0	0.9	7.7	-0.3	1.3
O=C1NC(c2ccc(-c3ccccc3[N+](=O)[O-])o2)C(C(=O)c2ccccc2)C(O)(C(F)(F)F)N1 (stereo unspecified)	11.4*	-6.8	0.3	-1.9	-51.4	-35.2
C#CCN(Cc1cccc(F)c1)C(=O)c1nnc2c3ccccc3n(S(=O)(=O)c3ccc(C)cc3)c2n1	-3.1	nt	-0.4	0.5	nt	nt
Fc1ccc(C(c2nnnn2C2CCCC2)N(Cc2ccco2)CC2CCCO2)cc1 (stereo unspecified)	11.5*	-3.9	1.7	11.0*	-6.9	-0.3
CN(C)S(=O)(=O)c1cc([N+](=O)[O-])ccc1N1CCCCCC1	9.2	-5.1	4.0	10.1*	-3.0	-2.8
CC(C)C[C@H]1COc2c(Cl)cccc2S(=O)(=O)N1Cc1cccc(Cl)c1	-0.4	nt	-0.1	-1.2	nt	nt
Cc1ccc(S(=O)(=O)N2O[C@@H](c3ccccc3)C[C@H]2CON2C(C)(C)CCCC2(C)C)cc1	12.6*	nt	nt	11.4*	-0.4	-5.4
NC(=O)c1ncn([C@@H]2O[C@H](C(=O)Nc3ccc(C(=O)N4CCCCC4)cc3)[C@@H](O)[C@H]2O)n1	4.2	nt	1.6	1.3	nt	nt
COc1ccc(C(CC(=O)N2CCCC2)c2ccc(F)cc2)cc1 (stereo unspecified)	2.1	-2.3	1.6	11.1*	5.4	3.6
Cc1ccnc(NC(=O)c2ccc(Cl)c(NC(=O)C(C)Oc3ccccc3)c2)c1 (stereo unspecified)	5.2	-0.5	1.4	9.9*	-5.5	-3.6
O=C1NC(=S)N/C1=C\c1cccnc1	-4.1	-2.7	2.6	0.0	nt	nt
O=C(NCc1ccccc1)[C@@H]1CCCN1C(=O)[C@H]1CCCN1C(=O)c1ccc(OC(F)(F)F)cc1	-0.7	nt	0.2	-1.1	nt	nt
COC(=O)c1ccccc1NC(=O)CN(c1ccc(OC)cc1)S(C)(=O)=O	14.4*	-2.9	0.7	3.8	-3.5	-0.8
CN1CCN(c2nc3c(c(=O)[nH]c(=O)n3C)n2CC(N)=O)CC1	8.2	-0.2	0.3	13.5*	-5.0	-1.7
c1ccc(Cc2cnc(N3CCN(Cc4ccc5c(c4)OCCO5)CC3)nc2)cc1	4.3	nt	-0.2	9.8*	-5.4	-6.0
CC1(C)CC(NC(=O)c2ccncc2)CC(C)(C)N1O	1.0	-2.5	-1.6	11.1*	-9.0	-4.5
CC(OC(=O)c1ccc2c(c1)OCO2)C(=O)NC1CCCCC1C (stereo unspecified)	3.0	-2.5	-1.6	0.1	nt	nt
COc1cc(C)c(C)cc1S(=O)(=O)N1CCN(Cc2ccc3c(c2)OCO3)CC1	10.8*	-10.3	1.7	10.2*	-4.0	-0.5
O=C(N/N=C/C=C\c1cccc([N+](=O)[O-])c1)c1ccccn1	6.1	-3.0	-0.6	3.3	nt	nt
Nc1nonc1-c1nc2ccccc2n1Cc1ccc(Cl)cc1	-5.8	-9.8	-0.4	10.6*	-8.3	-6.4
COc1ccc(NC(=O)c2ccc(F)cc2)cc1S(=O)(=O)Nc1cc(C)ccc1Br	-1.5	-3.4	-1.6	2.7	nt	nt
N#Cc1c(/N=C/c2ccc(-c3ccccc3C(=O)O)o2)sc2c1CCCC2	-28.7	-5.3	2.7	-17.5	nt	nt
O=[N+]([O-])c1ccc(NC2CCCC2)cc1	1.0	-5.8	-0.3	1.5	nt	nt
SMILES	PLC-beta3 inh	MsrA act	MsrA inh	PLC-gamma1 inh	PLCgamma1 ctr	PLCb3 confirm
Cc1ccn2c(C(=O)N/N=C/c3ccc(Cl)cc3)c(C)nc2c1	-8.8	-3.8	0.2	-1.5	nt	nt
CC1(C(=O)Nc2ccc(Cl)cc2)Cc2c(-c3ccc(C(N)=O)cc3)ccnc2O1 (stereo unspecified)	-3.0	-0.2	1.4	1.6	nt	nt
CCOC(=O)C1(C)CCN1C(=O)c1cc(C)oc1C (stereo unspecified)	0.9	-3.6	-0.7	-2.0	nt	nt
CCOc1ccc(C(=O)NC(=S)Nc2ccccc2N2CCOCC2)cc1Br	1.3	-3.2	1.1	9.9*	2.2	2.7
Cc1nc(-c2ccncc2)nc(NCCNc2ncccc2C(F)(F)F)c1Cl	6.1	-2.5	1.7	12.1*	-5.1	-2.6
CCN(CC(=O)Nc1ccc2c(c1)OCCO2)C(=O)COc1cc(C)ccc1Cl	4.7	-0.9	-0.6	11.5*	-8.0	-2.2
CCCS(=O)(=O)c1c(S(=O)(=O)CCC)c2c(N)cccn2c1C(=O)c1ccccc1	-33.4	-7.3	-0.5	-25.9	nt	nt
COc1ccc(NC(=O)C(Sc2nnc(-c3ccncc3)n2-c2ccccc2C)c2ccccc2)cc1Cl (stereo unspecified)	4.0	-0.7	-0.8	10.8*	1.7	-3.4
COc1ccc(CNC(=O)c2cc(-c3ccccc3)c(N3CCOCC3)s2)cc1OC	-11.2	nt	nt	-9.8	nt	nt
CCc1c(-c2ccc(F)cc2F)ncn1CCc1ccccc1OC	6.8	nt	-0.2	2.7	nt	nt
O=C(CCNS(=O)(=O)c1ccccc1C(F)(F)F)NCCCSc1ccccc1	-0.7	-0.8	1.5	11.8*	-6.1	-0.7
CN(C)S(=O)(=O)c1ccc(/C(O)=C2/C(=O)C(=O)N(Cc3cccnc3)C2c2ccncc2)cc1 (stereo unspecified)	1.8	-12.7	2.1	-0.3	nt	nt
COC(=O)C1=C(C)N(Cc2ccccc2C(F)(F)F)C(=NCc2cc(OC)c(OC)c(OC)c2)NC1c1ccccc1 (stereo unspecified)	0.7	nt	-2.0	-5.0	nt	nt
COC(=O)[C@]12C[C@H](CC(=O)N3CCSCC3)C(=O)N(Cc3ccc4c(c3)OCO4)C1=C[C@H](C(C)(C)C)O[C@@H]2C	4.0	nt	0.2	-1.1	nt	nt
CCOC(=O)CSc1nnnn1-c1cc(OC)c(Cl)cc1OC	1.2	-5.3	-0.5	9.8*	-4.4	-2.0
O=C(COC(=O)c1ccccc1O)NCCc1c[nH]c2ccccc12	-8.2	-8.9	-0.8	-1.9	nt	nt
O=c1cc(-c2ccccc2)nc(SCCOc2ccccc2Cl)[nH]1	0.2	-2.0	1.1	11.6*	-2.8	-10.3
Cc1ccc(CNC(=O)c2ccc3c(=O)n(CC4CCCO4)c(=S)[nH]c3c2)cc1 (stereo unspecified)	2.0	-5.7	-0.9	-2.9	nt	nt
Cc1[nH]c2ccccc2c1CC(=O)Nc1ccc(N(C)c2cccnc2)c(-c2ccc(F)c(F)c2)c1	-36.9	nt	1.3	-26.2	nt	nt
COC(=O)NCc1ccc(Cl)c(Cl)c1	2.2	-6.5	0.1	11.6*	-7.5	-2.8
O=C(NCc1ccc(OC(F)(F)F)cc1)C1CCC(=O)N(C2CC2)C1 (stereo unspecified)	-3.2	-7.7	1.6	10.7*	-0.9	0.4
CCCN1CCC(NC(=S)Nc2ccc(OC)c(OC)c2)CC1	-5.8	-1.3	1.5	2.9	nt	nt
COc1ccc(C(=O)Nc2cc(C)nc3ccccc23)cc1OC	1.6	-5.7	1.2	10.5*	-6.4	-1.6
CCOC(=O)N[C@H](C(=O)N1CCC[C@H]1C(=O)NC1CCCC1)c1ccccc1	7.5	nt	0.2	1.9	nt	nt
O=C(NC(C(=O)N1CCCC1C(=O)NC1CCCC1)c1ccccc1)c1cccs1 (stereo unspecified)	-0.2	nt	1.0	1.8	nt	nt
COC(=O)C1=C(C)N(Cc2cccc(C(F)(F)F)c2)C(=NCc2ccc(C(F)(F)F)cc2)NC1c1ccc(C(F)(F)F)cc1 (stereo unspecified)	7.8	nt	-1.9	12.8*	5.3	4.7
O=C(CCC1CCCN(C(=O)C2CCCC2)C1)NCc1ccc(F)c(F)c1 (stereo unspecified)	2.1	-2.9	0.4	0.3	nt	nt
